Compounds with a hit are over-represented: about 21% of the library has one in this group of screens.
Shiga toxin inh: inhibitors of Shiga toxin in Vero cells. Vero cells, Shiga toxin protein synthesis inhibition reporter. inhibition, % at 38.7 µM. 9.2% of 290,000 active. AID 2315; in the data active = inhibition mostly above about 28%, no sharp cut-off; inactive = mostly below about 43%; note: 0% is about no effect
CHX counter: affects cycloheximide protein synthesis inhibition readout, counter-screen; max response, %; 12% of 300,000 active; cell reporter, cycloheximide protein synthesis inhibition counterscreen; in the data active = max response mostly above about 13%, no sharp cut-off; inactive = mostly below about 14%; note: read at 38.3 µM for the half of the compounds with a filed dose; 0% is about no effect
Pf growth 96h: P. falciparum growth inhibition at 96 hours; P. falciparum luciferase reporter growth, 96 h; Potency, µM (top dose mostly 28.7 µM), without a hit: at the highest dose activity change, negative = inhibition, usual class: inhibitors; 6.9% of 320,000 active; AID 504834; note: potency is the fitted concentration of half-maximal effect; % is set by controls: 0 for no effect and ±100 for the full control effect
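Two parasite generations (96 h, 37 C, 5% CO2) of compound exposure in infected erythrocytes (0.05% parasitemia, 2% hematocrit). Luciferase-reporter P. falciparum; decreased luminescence indicates inhibited growth, aimed at apicoplast-acting delayed death.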
Pf growth 48h: inhibits P. falciparum growth in the first generation, 48 h; P. falciparum luciferase growth in erythrocytes, 48 h; Potency, µM (highest dose often 28.7 µM), inactives show at the highest dose activity change, negative = inhibition, actives largely listed as inhibitors; 5.9% of 310,000 active; AID 504832; note: potency is the fitted concentration of half-maximal effect; % is set by controls: 0 for no effect and ±100 for the full control effect
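A one-generation exposure of luciferase-tagged malaria parasites in RPMI 1640/Albumax erythrocyte culture, 37 C and 5% CO2. Inhibition is inferred from decreased luminescence after adding detection reagent.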
Numbers without * were called inactive; ? = inconclusive; . = no result given; [ ] = remark or other dose. Unless noted, calls come from the whole dose curve; as a rule, active = well fitted inhibition curve with a large enough effect; inconclusive = small, poorly fitted or top-dose-only effect, or another doubt; inactive = no such curve, though single readings can be large or run the other way.

SMILES	Shiga toxin inh	CHX counter	Pf growth 96h	Pf growth 48h
CC(=O)OCC(NC(=O)C(COCc1ccccc1)NC(=O)OC(C)(C)C)C1OC(n2cc(C)c(=O)[nH]c2=O)C(OC(C)=O)C1OC(C)=O (stereo not drawn)	-2.5	1.2	.	.
CC1(C)Cc2c(cnn2-c2cccc(F)c2)C(NC(=O)c2ccc(=O)[nH]n2)C1 (stereo not drawn)	-5.1	17.2	?	-18.2%
CCCCn1c(NC(=O)c2ccccc2)nc2ccccc21	4.0	5.6	4.65µM*	?
CN(Cc1ccccc1)C(=S)NC(=O)c1ccc(-c2ccccc2)cc1	-0.4	5.8	7.38µM*	?
O=C(Nc1cccc(O)c1)c1noc2c1CCCCC2	-7.9	22.2	.	26.2%
O=C(c1ccccc1F)N1CCN(C(=O)C(c2ccccc2)c2ccccc2)CC1	-3.8	-4.8	0.294µM*	-17.0%
CNS(=O)(=O)c1cc(Cl)ccc1Sc1ccccc1C(=O)O	-3.6	1.3	24.4%	28.2%
CCc1ccc(S(=O)(=O)Nc2ccc(O)c3ccccc23)cc1	-3.1	-3.4	8.5%	9.28µM*
CN(C)c1ccccc1C(=O)N1CCCC(C(=O)c2ccc3ccccc3c2)C1 (stereo not drawn)	31.6	1.5	?	-14.8%
Cc1ccccc1Nc1nc(N)nc(COc2ccc(C#N)cc2)n1	-11.4	-5.9	-26.2%	-9.9%
COc1ccc(-n2nc(C(=O)NCC(=O)N3CCN(C)CC3)c3ccccc3c2=O)cc1OC	19.3	-0.8	129.9%	-7.6%
CCOC(=O)C1CCCCN1Cc1ccccc1C(F)(F)F (stereo not drawn)	-16.4	-0.9	28.0%	14.8%
Cc1ccc(S(=O)(=O)c2cc3c(=O)n4ccccc4nc3n(Cc3ccco3)c2=N)cc1C	-8.9	-0.8	11.7µM*	?
COc1ccc(NC(=O)c2ccccc2NC(=O)C2CCCO2)cc1 (stereo not drawn)	49.4*	23.6*	.	126.1%
COc1ccc(-c2csc3ncnc(N4CCN(S(=O)(=O)c5cccc(C(F)(F)F)c5)CC4)c23)cc1	.	.	0.9%	10.4µM*
CCc1cc(C(=O)COc2ccccc2F)c(O)cc1O	15.8	27.6*	?	?
COc1ccc(/C=C/c2cc(C(=O)O)c3ccccc3n2)cc1	-12.5	14.6*	?	?
CCCn1c(=O)c2[nH]c(-c3ccc(S(=O)(=O)O)cc3)nc2n(CCC)c1=O	.	.	15.8%	18.2%
CC(=O)Nc1ccc(NC(=O)C2CCCN(C(=O)c3ccc(Cl)cc3)C2)cc1 (stereo not drawn)	13.4	-1.2	0.0%	-13.6%
CC1(C)Cc2c(sc3c2c(=N)n(Cc2ccco2)c(=O)n3Cc2ccccc2)CO1	-1.2	-0.4	-21.1%	9.28µM*
O=C(O)c1cc(S(=O)(=O)N2CCCCC2)ccc1F	-16.6	-2.3	130.9%	8.4%
Nc1ccc2nc(SCc3ccccc3F)sc2c1	87.3*	70.8*	233.6%	224.3%
COCCN(C(=O)COc1ccccc1C#N)c1c(N)n(Cc2ccccc2)c(=O)[nH]c1=O	.	.	?	3.7%
CCS(=O)(=O)N1CCN(C(=O)COc2ccc(-c3ccccc3)cc2)CC1	-13.7	-3.1	-4.7%	.
Oc1cc(-c2cccnc2)cc2cccnc12	.	.	4.15µM*	7.38µM*
SMILES	Shiga toxin inh	CHX counter	Pf growth 96h	Pf growth 48h
COc1ccc(NC(=O)c2ccc(Cc3ccc(C)cc3)o2)cc1	29.2	24.1*	?	-22.3%
CC1CCCN(CCC(=O)Nc2ccc(Br)cc2)C1 (stereo not drawn)	-3.4	-2.0	-24.3%	11.1%
N#CC1=C(SCC(=O)Nc2ccc(C(=O)O)cc2)NC(=O)CC1c1ccco1 (stereo not drawn)	-2.9	9.9	16.1%	38.0%
CCOC(=O)c1c(NC(=O)c2ccccc2Br)sc2c1CCc1ccccc1-2	-8.2	12.8	?	.
Cn1cc(-c2nc3ccccc3[nH]2)c2ccccc21	86.7*	36.2*	16.1%	?
N#CC1=C(SCc2ccccc2Cl)NC(=O)C(C(N)=O)C1 (stereo not drawn)	12.4	-3.6	-13.7%	-0.4%
CC(C)CN(C(=O)c1nn(C)c(=O)c2ccccc12)c1nc2ccccc2s1	28.7	3.0	.	10.4µM*
COc1ccc(NC2c3ccccc3C(=O)N2c2ccccn2)cc1Cl (stereo not drawn)	-8.8	17.6	8.28µM*	.
O=[N+]([O-])c1cccc2ccc(/C=C/c3ccc(F)cc3)nc12	94.7*	131.5*	-78.9%	?
O=C(CN(C(=O)c1csnn1)c1ccccc1Cl)NC1CCCC1	-4.2	-0.8	18.0%	11.0%
Cc1cccc(NC(=O)CSc2nc(=O)n(CCN3CCOCC3)c3c2CCCC3)c1C	.	.	4.7%	3.1%
CC(C)c1c(C(=O)N/N=C/C=C/c2ccccc2)nnn1-c1nonc1N	-5.7	-9.9	?	5.9%
CC(=O)Nc1nnc(-c2ccco2)o1	15.7	2.3	15.9%	-7.9%
CSCCC(NC(N)=O)C(=O)Nc1ccc(F)c(Cl)c1 (stereo not drawn)	-2.6	-2.2	45.8%	-14.2%
Cc1cc2nc(-c3cccnc3SCC(=O)NC(C)C)[nH]c2cc1C	65.7*	79.5*	67.4%	194.3%
O=C(O)c1cnn(-c2nc(-c3cccc(F)c3)cs2)c1C(F)(F)F	25.5	9.5	37.0%[1.15 µM]	?
C/C(=N\Nc1ncc(Cl)cc1Cl)c1ccc(N2CCOCC2)cc1	85.0*	38.3*	21.4%	24.4%
Cn1nc(C(=O)Nc2ccc(Cl)cc2)cc1C(=O)Nc1ccc(Cl)cc1	6.8	-2.0	21.1%	45.6%
COc1ccc(Oc2ccc(C(F)(F)F)cc2N)cc1	55.9*	28.9*	40.1%	?
COc1ccc(NC(=O)c2cccc(Oc3ccccc3)c2)cn1	81.1*	33.1*	-11.9%	-8.5%
CCC(=O)NCc1ccc(-c2nc3ncccc3o2)cc1	22.6	16.4*	?	0.4%
COCc1cc(=O)[nH]c(SCC(=O)c2ccccc2)n1	-3.6	-2.2	-20.2%	2.08µM*
COC(=O)c1ccc(CSc2nc3ccccc3c(=O)n2Cc2ccco2)o1	17.5	15.9*	-19.0%	?
Cc1cccc(N2C(=NC(=O)c3ccccc3)SC3CS(=O)(=O)CC32)c1 (stereo not drawn)	11.7	19.2	?	?
Cc1ccc(Nc2nc(CSc3nnnn3-c3ccccc3)cs2)cc1	35.7	15.8	3.5%	-4.6%
C[C@@H](NC(=O)[C@@H]1Cc2ccccc2CN1)C(=O)NCc1ccco1	-3.4	0.4	-16.7%	-18.9%
CCOc1ccccc1CNC(=O)c1ccc2nc(N3CCOCC3)sc2c1	-7.3	0.8	50.4%	?
CSc1ccc(CCNC(=O)CCc2nnc3ccc(N4CCC5(CC4)OCCO5)nn23)cc1	-6.9	9.8	43.0%	?

Screening results as filed in PubChem.
